40 compounds from PubChem BioAssay (NCATS) can be followed below.

Results filed as inconclusive are left out. Where a call stands in place of a potency, no number is given. The source made the active and inactive calls. Calls follow the shape of the dose curve; as a rule, active = well fitted inhibition curve with a large enough effect; inconclusive = small, poorly fitted or top-dose-only effect; inactive = flat fitted curve, though single readings scatter.

Chain of Phospholipid hydroperoxide glutathione peroxidase GPX4 (Homo sapiens) (P36969 whole entry, looked up): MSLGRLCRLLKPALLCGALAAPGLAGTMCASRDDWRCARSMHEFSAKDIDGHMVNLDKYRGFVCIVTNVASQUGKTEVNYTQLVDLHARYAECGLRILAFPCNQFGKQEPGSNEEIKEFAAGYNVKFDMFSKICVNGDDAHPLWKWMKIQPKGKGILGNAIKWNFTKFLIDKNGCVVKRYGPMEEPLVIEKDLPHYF

This experiment deals with Phospholipid hydroperoxide glutathione peroxidase GPX4 (Homo sapiens) (UniProt P36969). The experiment is described as follows: Primary qHTS Assay for Inhibitors of Recombinant Selenoprotein Glutathione Peroxidase 4 (GPX4) (AID 1845192). Also: nearly all actives have a fitted effect of over 65% in size. The conditions noted are these: recombinant GPX4, GR-coupled NADPH fluorescence, 15 min; series mostly up to 27.8 µM. From the text:
Assay Provider: Elias S.J. Arner MD PhD.
Department of Medical Biochemistry and Biophysics
Karolinska Institutet, Solna, Stockholm, Sweden
Selenoprotein glutathione peroxidases (GPX), like the ubiquitously expressed GPX1 and the ferroptosis modulator GPX4, enact their antioxidant activities by reducing hydroperoxides using glutathione. […] GPX1 and GPX4 inhibitors have thus shown promise as anti-cancer agents. Existing inhibitors are often promiscuous, or modulate GPX activity only indirectly, so novel direct inhibitors identified through screening against GPX1 and GPX4 could be valuable. Here, we developed optimized glutathione reductase (GR)-coupled GPX assays for the biochemical high-throughput screen (HTS) of almost 12,000 compounds with known mechanisms of action. Initial hits were triaged using a GR counter-screen, assessed for isoform specificity using a separate GPX2 assay, and were assessed for general selenocysteine-targeting activity using a thioredoxin reductase (TXNRD1) assay. With this suite of assays, we identified novel GPX1/GPX2- and GPX4-specific inhibitors and can here present a validated pipeline for future discovery research for selenoprotein-targeting agents.
SEQUENCE No. (e.g., 1, 2, 3, etc.); […] (e.g., Cells, Incubation, Reagent, etc.); VALUE; DESCRIPTION.
1; Reagent 1; 3 uL; 333.33 nM GPx4 enzyme or no enzyme control in 1536-well, black, solid Greiner assay plate.
2; Compound; 25 nL; Kalypsis pin tool (Wako USA) equipped with a 1536-well pin head.
3; Incubation; 30 min; room temperature.
4; Reagent 2; 1 uL; 500 nM GR, 5 mM GSH, 2.5 mM NADPH solution
5; Reagent 3; 1 uL; 2.5 mM CHP in 50% EtOH.
6; Detection; Fluorescence; ViewLux microplate reader, excitation 340 nm and emission 450 nm.
7; Incubation; 15 min; room temperature.
8; Detection; Fluorescence; ViewLux microplate reader, excitation 340 nm and emission 450 nm.
NOTES (numbers refer to Sequence numbers above)
1. 3 µL of 333.33 nM GPX4 and 0.016% BSA in assay buffer (50 mM Tris-HCl, 2 mM EDTA (pH 7.5), 150 mM NaCl) was added to columns 3-48 of 1536-well plates using a BioRAPTR Flying Reagent Dispenser (Let's Go Robotics (LGR), Carlsbad, CA). A no-enzyme control (0.01% BSA in TES assay buffer) was added to columns 1-2.
2. 25 nL, library and DMSO controls were added to each well with a pin tool (Kalypsys).
3. The assay plates were incubated for 30 minutes at room temperature.
4. 1 µL of master mix (500 nM glutathione reductase (GR), 5 mM reduced glutathione (GSH), 2.5 mM NADPH in assay buffer) was added.
5. 1 µL of cumene hydroperoxide (CHP) ([2.5 mM] in 50% EtOH) was then added within 5 minutes to initiate the reaction. Final concentrations were: 200 nM GPX4, 1 mM GSH, 0.5 mM CHP, 0.5 mM NADPH, 100 nM GR, 0.01% BSA.
6. Initial fluorescence readout (t=0) at 340/450 nm was measured using a ViewLux multimodal detector (PerkinElmer, Waltham, MA).
8. Endpoint fluorescence readout (t=15) at 340/450 nm was measured 15 min after room temperature incubation.
Background: Quantitative high-throughput screening tests each substance at several concentrations.
Turning to `COc1cc(C(=O)OC[C@H]2O[C@@H](OC(C)(C)C(=O)O)[C@H](O)[C@@H](O)[C@@H]2O)cc(OC)c1O`, the Potency entry was “inactive”.

Regarding `CC1CCC2(C)CCC3(C)C(=CCC4C5(C)CCC(O)C(C)(C(=O)O)C5CCC43C)C2C1C` (stereo not given), the Potency result was “inactive”.

Take `C/C=C/C=C/C(O)=C1/C(=O)[C@]2(C)C(=O)[C@@](C)(O)[C@H]1[C@H]([C@@]1(C)OC(=O)C(C)=C1O)[C@H]2C(=O)CC/C=C/C`: the Potency entry was “inactive”.

As for `C[C@H]1CC(=O)C2=C(C1)C(O)C(O)[C@@]1(O)[C@H]2C(=O)c2cccc(O)c2[C@@H]1O` (stereo not given in full), the Potency entry was “inactive”.

Consider `CC1=C2C(=O)C=C(CO[C@@H]3O[C@H](CO)[C@@H](O)[C@H](O)[C@H]3O)[C@@H]2[C@H]2OC(=O)[C@H](C)[C@@H]2CC1`, for which the Potency result is “inactive”.

As to `COC(=O)C[C@H]1C(C)(C)[C@H](OC(=O)C(C)C)C2CC3=C4CC(=O)O[C@@H](c5ccoc5)[C@]4(C)CCC3[C@@]1(C)C2=O` (stereo not given in full), the Potency entry is “inactive”.

Turning to `C=CCC1=C[C@]2(OC)[C@H](C)[C@@H](c3ccc(OC)c(OC)c3)O[C@]2(OC)CC1=O`, the Potency result is “inactive”.

For `C=C1C2(C)CC3C4(C)C=CC(=O)OC(C)(C)C4CCC3(C)C1(C(=O)OC)C(=O)C(C)(O)C2=O` (stereo not given), the Potency result is “inactive”.

With `CC(C)NC(=O)c1ccc(C#Cc2ccncc2)cn1`, the Potency entry was “inactive”.

`CCc1nn(CCO)c(CC)c1Oc1cc(C#N)cc(C#N)c1`: the Potency result was “inactive”.

As for `C[C@H]1CC[C@@]2(OC1)O[C@H]1CC3C4CC[C@H]5C[C@@H](O)CC[C@]5(C)C4CC(=O)[C@]3(C)[C@H]1[C@@H]2C` (stereo not given in full), the Potency entry was “inactive”.

With `CN[C@H](CNC(=O)N1CCC[C@@H]([C@@H](OCCNC(=O)OC)c2cccc(Cl)c2)C1)C[C@H]1CCCOC1`, the Potency entry is “inactive”.

On to `COc1cnc(-n2cnc(C)n2)c2[nH]cc(C(=O)C(=O)N3CCN(C(=O)c4ccccc4)CC3)c12`, for which the Potency result is “inactive”.

Take `CC(=O)/C=C/C1C(C)CC(O[C@@H]2O[C@H](CO)[C@@H](O)[C@H](O)[C@H]2O)CC1(C)C` (stereo not given in full): the Potency entry was “inactive”.

In the case of `CC(C)=CCC/C(C)=C/CO[C@@H]1O[C@H](CO[C@@H]2OC[C@](O)(CO)[C@H]2O)[C@@H](O)[C@H](O)[C@H]1O`, the Potency entry was “inactive”.

With `O=C(O)CCc1ccc(NCc2cccc3c2CCCN3CCOc2ccccc2)cc1F`, the Potency result is “inactive”.

With `CC(C)C(NC(=O)c1ccc(O)cc1)C(=O)N1CCCC1C(=O)Nc1c(O)cccc1C(=O)O` (stereo not given), the Potency result was “inactive”.

With `CC1=CC(=O)CC(C)(C)C1CO[C@@H]1O[C@H](CO)[C@@H](O)[C@H](O)[C@H]1O` (stereo not given in full), the Potency result was “inactive”.

For the compound `N[C@@H](CCNCc1ccc(Cl)cc1)C(=O)N1CCCCC1`, the Potency result was “inactive”.

Turning to `O=C(Nc1cc(-c2ccccc2)nn1-c1ccccc1F)c1ccc([N+](=O)[O-])cc1`, the Potency result is “inactive”.

As for `O=C(/C=C/c1ccc(O)c(O)c1)O[C@H]1[C@@H]2C=CO[C@@H](O[C@@H]3O[C@H](CO)[C@@H](O)[C@H](O)[C@H]3O)[C@@H]2[C@@]2(CO)O[C@@H]12`, the Potency entry was “inactive”.

Take `O=C(Cc1ccc(Cl)cc1)Nc1cnccc1C(=O)O`: the Potency result is “inactive”.

Turning to `C=C(CCO)C(=O)OCC1OCC(OC(=O)C(=C)CCO[C@@H]2O[C@H](COC(=O)C(=C)CCO[C@@H]3O[C@H](CO)[C@@H](O)[C@H](O)[C@H]3O)[C@@H](O)[C@H](O)[C@H]2O)C(O)C1O` (stereo not given in full), the Potency result is “inactive”.

Take `CC(C)c1ccc2c(c1)C(=O)CC1C(C)(C(=O)O)CCCC21C` (stereo not given): the Potency result was “inactive”.

As for `C[C@@H]1[C@H](O)[C@@H]2OC(=O)C3=C2[C@H](CCC3)[C@@]12C[C@@H](c1ccoc1)OC2=O`, the Potency entry was “inactive”.

`CCOC(=O)C1=C(N)Oc2ccc(Cl)cc2C1C(C#N)C(=O)OCC` (stereo not given): the Potency entry is “inactive”.

On to `N#Cc1ccc(C2CCCc3cncn32)cc1` (stereo not given), for which the Potency entry was “inactive”.

Consider `C=C1CC23CC1CCC2C12OC(=O)C(C)(C(O)CC1O)C2C3C(=O)O` (stereo not given), for which the Potency entry was “inactive”.

`O=C(/C=C/c1ccccc1)O[C@@H]1[C@@H](CO)O[C@@](CO)(O[C@H]2O[C@H](CO)[C@@H](O)[C@H](O)[C@H]2O)[C@H]1O`: the Potency result was “inactive”.

As to `O=C(COCC(=O)N1CCN(C(c2ccccc2)c2ccccc2)CC1)Nc1ccc(Cl)cc1C(=O)O`, the Potency result was “inactive”.

Take `C/C=C/C(=O)OC1/C=C/C(O)C(OC(C)=O)CCC(=O)OC1C` (stereo not given): the Potency entry was “inactive”.

As for `C=CCc1cc(OC)c(OC(C)C(O)c2ccc(O)c(OC)c2)c(OC)c1` (stereo not given), the Potency entry was “inactive”.

As for `C[C@@H](c1ccccc1)N(C(N)=NC#N)c1cccc2ncccc12`, the Potency result is “inactive”.

For the compound `C[C@]1(OC(=O)/C=C\c2ccc(O)cc2)C[C@@H](O)[C@]2(O)C=CO[C@@H](O[C@@H]3O[C@H](CO)[C@@H](O)[C@H](O)[C@H]3O)C12` (stereo not given in full), the Potency result is “inactive”.

In the case of `COc1ccc(-n2c(SCC#N)nc3sc4c(c3c2=O)CCCC4)cc1`, the Potency entry is “inactive”.

`Cc1ccc(Cl)cc1N(CC(=O)Nc1c(F)cccc1F)S(C)(=O)=O`: the Potency entry was “inactive”.

On to `CC1=C2C(=O)C=C(CO)C2[C@H]2OC(=O)[C@H](C)[C@@H]2[C@@H](OC(=O)Cc2ccc(O)cc2)C1` (stereo not given in full), for which the Potency result was “inactive”.

Regarding `COc1ccc(CCc2nc3cc(-c4c(C)noc4C)ccc3n2C[C@H](C)N2CCOCC2)cc1Cl`, the Potency entry was “inactive”.

In the case of `COC(=O)C1=COC(OC2OC(CO)C(O)C(O)C2O)C2C(C)C(OC(=O)/C=C/c3ccc(O)cc3)C(O)C12` (stereo not given), the Potency entry is “inactive”.

Turning to `CC1=C2CC(O)(C(C)(C)O)C(O[C@@H]3O[C@H](CO)[C@@H](O)[C@H](O)[C@H]3O)CC(C)C2CC1=O` (stereo not given in full), the Potency result is “inactive”.
